About 2,000 (36%) of roughly 5,500 compounds were called active. Another 18% or so got no clear call; they are omitted. No stated cut-off is given here; in the data, active means normalized growth mostly below about 0.91 (no sharp cut-off); inconclusive means no clear call, values can overlap the other calls; inactive means mostly above about 0.92. Some of the results follow.
Experiment: chemical genetic growth profiling, strain panel (AID 1159580);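 further: tested at 20 µM; growth read once vehicle control cultures reached saturation at 30 °C; 1 = growth at the plate median or of vehicle wells; lower values mean less growth of the strain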
Conditions: S. cerevisiae deletion strains, growth OD

Measured: normalized growth

O=C(/C=C/c1ccccc1)O[C@H]1C[C@@H](O)[C@]2(O)C=CO[C@@H](O[C@@H]3O[C@H](CO)[C@@H](O)[C@H](O)[C@H]3O)[C@H]12
inactive: locus YAL021C, strain ccr4, hits give low values 0.996 | locus YAL026C, strain drs2, hits give low values 1.03 | locus YAL030W, strain snc1, hits give low values 1.03 | locus YBL061C, strain skt5, hits give low values 1.02 | locus YBR009C, strain hhf1, hits give low values 1.05 | locus YBR023C, strain chs3, hits give low values 1.02 | locus YBR171W, strain sec66, hits give low values 1.03 | locus YBR231C, strain swc5, hits give low values 1.03 | locus YBR279W, strain paf1, hits give low values 1.02 | locus YCL011C, strain gbp2, hits give low values 1.02 | locus YCL016C, strain dcc1, hits give low values 1.03 | locus YCL061C, strain MRC1, hits give low values 1.02 | locus YCL069W, strain vba3, hits give low values 1.03 | locus YCR088W, strain abp1, hits give low values 1.02 | locus YDL005C, strain med2, hits give low values 1.02 | locus YDL040C, strain nat1, hits give low values 1.03 | locus YDR001C, strain nth1, hits give low values 1.02 | locus YDR069C, strain doa4, hits give low values 1.03 | locus YDR137W, strain rgp1, hits give low values 1.03 | locus YDR159W, strain sac3, hits give low values 1.05 | locus YDR195W, strain ref2 1.01 | locus YDR297W, strain sur2, hits give low values 1.02 | locus YDR334W, strain swr1, hits give low values 1.03 | locus YDR335W, strain msn5, hits give low values 1.02 | locus YDR392W, strain spt3, hits give low values 0.927 | locus YEL003W, strain gim4, hits give low values 1.03 | locus YEL037C, strain rad23, hits give low values 1.02 | locus YEL061C, strain CIN8 (second series), hits give low values 1.01 | locus YER015W, strain faa2, hits give low values 1.02 | locus YER016W, strain bim1, hits give low values 1.03 | locus YER111C, strain swi4, hits give low values 1.03 | locus YER155C, strain BEM2 (second series), hits give low values 1.04 | locus YFR010W, strain ubp6, hits give low values 1.03 | locus YGL167C, strain pmr1, hits give low values 1.02 | locus YGL173C, strain kem1, hits give low values 1.03 | locus YGL227W, strain vid30, hits give low values 1.03 | locus YGL240W, strain doc1, hits give low values 1.04 | locus YGL253W, strain hxk2, hits give low values 1.03 | locus YHR013C, strain ard1, hits give low values 0.995 | locus YHR027C, strain rpn1, hits give low values 1.03 | locus YHR030C, strain SLT2, hits give low values 0.902 | locus YHR079C, strain IRE1, hits give low values 0.939 | locus YHR142W, strain chs7, hits give low values 0.998 | locus YJL092W, strain hpr5, hits give low values 1.02 | locus YJL095W, strain BCK1 (second series), hits give low values 1.03 | locus YJL095W, strain BCK1, hits give low values 0.928 | locus YJL115W, strain asf1, hits give low values 1.03 | locus YJL129C, strain trk1, hits give low values 1.01 | locus YJL154C, strain vps35, hits give low values 1.02 | locus YJL164C, strain tpk1, hits give low values 1.01 | locus YJL166W, strain qcr8, hits give low values 1.03 | locus YJL187C, strain SWE1, hits give low values 1.02 | locus YJR066W, strain TOR1, hits give low values 0.92 | locus YKL160W, strain elf1, hits give low values 0.989 | locus YKR026C, strain gcn3, hits give low values 1.03 | locus YKR091W, strain srl3, hits give low values 1.02 | locus YLL001W, strain dnm1, hits give low values 1.02 | locus YLL026W, hits give low values 1.02 | locus YLL041C, strain sdh2, hits give low values 1.02 | locus YLR027C, strain aat2, hits give low values 1.02 | locus YLR113W, strain HOG1, hits give low values 0.878 | locus YLR221C, strain rsa3, hits give low values 1 | locus YLR258W, strain gsy2, hits give low values 1.05 | locus YLR262C, strain YPT6 (second series), hits give low values 1.04 | locus YLR320W, strain mms22, hits give low values 1.02 | locus YLR342W, strain FKS1, hits give low values 1.02 | locus YLR357W, strain rsc2, hits give low values 1.02 | locus YLR370C, strain arc18, hits give low values 1.02 | locus YLR384C, strain iki3, hits give low values 1.03 | locus YML120C, strain ndi1, hits give low values 0.999 | locus YMR058W, strain fet3, hits give low values 1.02 | locus YMR125W, strain sto1, hits give low values 1.03 | locus YMR129W, hits give low values 1.02 | locus YMR205C, strain PFK2, hits give low values 1.06 | locus YMR231W, strain pep5, hits give low values 1.03 | locus YNL071W, strain lat1, hits give low values 1.02 | locus YNL183C, strain NPR1, hits give low values 0.951 | locus YNL209W, strain ssb2, hits give low values 1.02 | locus YNL248C, strain rpa49, hits give low values 0.992 | locus YNL322C, strain KRE1 (second series), hits give low values 1.03 | locus YNR049C, strain mso1, hits give low values 1.03 | locus YOR001W, strain rrp6, hits give low values 1 | locus YOR070C, strain gyp1, hits give low values 1.03 | locus YOR080W, strain dia2, hits give low values 1.03 | locus YOR083W, strain WHI5, hits give low values 0.986 | locus YOR106W, strain vam3, hits give low values 1.01 | locus YOR231W, strain MKK1, hits give low values 0.938 | locus YOR265W, strain rbl2, hits give low values 1.02 | locus YOR270C, strain vph1, hits give low values 1.03 | locus YOR290C, strain snf2, hits give low values 0.969 | locus YPL051W, strain arl3, hits give low values 1.01 | locus YPL078C, strain atp4, hits give low values 0.996 | locus YPL106C, strain sse1, hits give low values 1.04 | locus YPL240C, strain hsp82, hits give low values 1.02 | locus YPL256C, strain CLN2, hits give low values 0.943

Reference: PubChem BioAssay AID1159580 (chemical genetic matrix, 2015)
